This note sets out measurements from PubChem BioAssay (Tox21).

Results filed as inconclusive are left out. A call without a number means that no potency is given here. Unmarked numbers belong to inactive results. Activity calls are given as the source filed them. Calls follow the shape of the dose curve; as a rule, active = well fitted cell-killing curve with a large enough effect in the repeat runs; inconclusive = weak or mixed curves, or effect the other way; inactive = flat fitted curve, though single readings scatter.

The assay can be described thus: qHTS RealTime-Glo MT Cell Viability Assay in HEK293 cells - 0 hour (AID 1224880). Also: top concentration of the series differs between compounds; nearly all actives have a fitted effect of over 45% in size. The settings on record: RealTime-Glo luminescence; series mostly up to 76.8 µM; activity change, negative = cytotoxicity: at the top concentration. The text has this:
U.S. Tox21 Program National Center for Advancing Translational Sciences [NCATS] NIH Chemical Genomics Center [NCGC] U.S. Environmental Protection Agency [EPA] National Institutes of Environmental Health Sciences [NIEHS] National Toxicology Program [NTP] U.S. Food and Drug Administration [FDA] Tox21 Assay Overview: Measure of cell viability is critical in the cell-base assay. Analysis of cell viability is necessary for the characterization of cell responses to cytotoxic drugs and environmental stress. A RealTime-Glo MT Cell Viability Assay to monitor cell viability in real time of continues cell culture during 40 hours of compound treatment was used to screen Tox21 10K library compounds in Hek293 cells. The RealTime-Glo MT Cell Viability Assay is a nonlytic, homogeneous, bioluminescent method to measure cell viability in real time using a simple, plate-based method. The assay involves adding NanoLuc luciferase and a cell-permeant prosubstrate to cells in culture. Viable cells reduce the proprietary prosubstrate to generate a substrate for NanoLuc luciferase. This substrate diffuses from cells into the surrounding culture medium, where it is rapidly used by the NanoLuc Enzyme to produce a luminescent signal. The signal correlates with the number of viable cells, making the assay well suited for cytotoxicity studies.
Tox21 Assay Protocol Summary: The mixture of Hek293 cell suspension and reagents were dispensed at 600cells/6 ul/well in 1536-well tissue culture treated black solid bottom plates using a Multidrop dispenser. After the assay plates were incubated at a 37 C/5% CO2 incubator for 5 hours, 23 nL of compounds dissolved in DMSO, positive and negative controls was transferred to the assay plate by a pintool work station. The plates were incubated at 37 C for 40 hours. The luminescence intensity were measured at 0h, 8h, 16h, 24h, 32h and 40h time points using ViewLux plate reader during compound treatment.
In general terms: In qHTS, concentration-response curves come from the screen itself.
`OCC1CCCO1` (stereo not given): the Potency entry is “inactive”.

Turning to `Cc1cc(NS(=O)(=O)c2ccc(N)cc2)no1`, the Potency entry was “inactive”. The same measure, in the same setting: for `CCCCCCCCCCCCOCC1CO1` (stereo not given) the value was “inactive”. Same read-out and setting: to `CC(C)n1c(/C=C/[C@@H](O)C[C@@H](O)CC(=O)O)c(-c2ccc(F)cc2)c2ccccc21` belongs “inactive”; to `Clc1ccc(Cl)c(Cl)c1Cl`, “inactive”; to `Cc1ccc(C(=O)O)o1`, “inactive”. Take `CCCCCCCCC`: the Potency result is “inactive”.

On to `C=C1CC[C@H](O)CC1=C/C=C1\CCC[C@]2(C)[C@@H]([C@H](C)/C=C/[C@H](C)C(C)C)CC[C@@H]12`, for which the Potency result was “inactive”. For the molecule `CC1=CC[C@H]2C[C@@H]1C2(C)C`, the Potency entry is “inactive”. Still for that read-out and setting: for `CC(=O)Nc1ccc(C(=O)O)cc1` the value was “inactive”. The same measure, in the same setting: to `CC(C)Cc1ccccc1` belongs “inactive”. Same read-out and setting: to `CC1(C)CC(N=C=O)CC(C)(CN=C=O)C1` (stereo not given) belongs “inactive”; to `NC(=O)/N=N/C(N)=O`, “inactive”.

Consider `CCc1ccccc1O`, for which the Potency result was “inactive”. On the same count and under the same terms, to `O=C1O[C@H](CO)[C@@H](O)[C@H](O)[C@H]1O` belongs “inactive”; to `O=C(c1cc(O)c(O)c(O)c1)c1ccc(O)c(O)c1O`, “inactive”. The same measure, in the same setting: to `ClC1=C(Cl)C(Cl)(Cl)C(Cl)=C1Cl` belongs “inactive”; to `O=C1CCCCC1`, “inactive”; to `C[C@@H](O)[C@H]1C(=O)N2C(C(=O)O)=C(S[C@@H]3CN[C@H](C(=O)N(C)C)C3)[C@H](C)[C@H]12`, “inactive”. On the same count and under the same terms, to `NCCNCCNCCNCCN` belongs “inactive”. As to `O=C(Oc1ccccc1)c1ccc(O)cc1`, the Potency result is “inactive”. Take `CCCCC/C=C\C/C=C\CCCCCCCC(=O)OC`: the “activity change, negative = cytotoxicity” value is -1.22%.

For the molecule `COC(=O)c1ccccc1O`, the Potency result is “inactive”.

Take `CCCCOCCO`: the Potency entry was “inactive”. With `C=C(C)C(=O)OCC(CC)(COC(=O)C(=C)C)COC(=O)C(=C)C`, the Potency result is “inactive”.

As for `Oc1ccc(OCc2ccccc2)cc1`, the Potency entry is “inactive”.

Regarding `COCC(=O)O`, the Potency entry was “inactive”. For `CN(CCOc1ccc(CC2SC(=O)NC2=O)cc1)c1ccccn1` (stereo not given), the “activity change, negative = cytotoxicity” value was -0.421% [at 35.3 µM].

Turning to `O=C(O)c1cc(-c2ccccc2)nc2ccccc12`, the Potency result is “inactive”. `OCCOCCOCCOCCO`: the “activity change, negative = cytotoxicity” value is 8.05%. Regarding `CCCCCCCCCC(=O)O`, the Potency entry is “inactive”. For the molecule `Oc1ccc2ccccc2c1`, the Potency entry is “inactive”. The same measure, in the same setting: for `CCOC(=O)/C=C\C(=O)OCC` the value was “inactive”; for `Cc1cc(O)c2c(c1)C(=O)c1cc(O)cc(O)c1C2=O`, “inactive”. The same measure, in the same setting: for `Cc1ccc(C)c(C)c1` the value was “inactive”; for `CCCCCCCCCCC=CC1CC(=O)OC1=O` (stereo not given), “inactive”. The same measure, in the same setting: for `CC#C[C@]1(O)CC[C@H]2[C@@H]3CCC4=CC(=O)CCC4=C3[C@@H](c3ccc(N(C)C)cc3)C[C@@]21C` the value was “inactive”.

Take `CCCCC(CC)COC(C)=O` (stereo not given): the Potency result was “inactive”.

`CC(C)(N=C=O)c1cccc(C(C)(C)N=C=O)c1`: the Potency entry is “inactive”. With `C/C=C(C)/C=C/C=C(C)C`, the Potency result was “inactive”.
